# Biological target: Metabotropic glutamate receptor 4 (Homo sapiens) (UniProt Q14833)
# Test: agonist response potentiation at mGlu4 receptor – cell-based, GIRK thallium flux, mechanism study for group III mGlu PAM project, late-stage follow-up (AID 743466)
# Conditions: mGlu4/GIRK cells, glutamate CRC fold shift, at 10 µM, stronger effect = higher value
# Metabotropic glutamate receptor 4 (Homo sapiens), sequence (Q14833 whole entry, looked up): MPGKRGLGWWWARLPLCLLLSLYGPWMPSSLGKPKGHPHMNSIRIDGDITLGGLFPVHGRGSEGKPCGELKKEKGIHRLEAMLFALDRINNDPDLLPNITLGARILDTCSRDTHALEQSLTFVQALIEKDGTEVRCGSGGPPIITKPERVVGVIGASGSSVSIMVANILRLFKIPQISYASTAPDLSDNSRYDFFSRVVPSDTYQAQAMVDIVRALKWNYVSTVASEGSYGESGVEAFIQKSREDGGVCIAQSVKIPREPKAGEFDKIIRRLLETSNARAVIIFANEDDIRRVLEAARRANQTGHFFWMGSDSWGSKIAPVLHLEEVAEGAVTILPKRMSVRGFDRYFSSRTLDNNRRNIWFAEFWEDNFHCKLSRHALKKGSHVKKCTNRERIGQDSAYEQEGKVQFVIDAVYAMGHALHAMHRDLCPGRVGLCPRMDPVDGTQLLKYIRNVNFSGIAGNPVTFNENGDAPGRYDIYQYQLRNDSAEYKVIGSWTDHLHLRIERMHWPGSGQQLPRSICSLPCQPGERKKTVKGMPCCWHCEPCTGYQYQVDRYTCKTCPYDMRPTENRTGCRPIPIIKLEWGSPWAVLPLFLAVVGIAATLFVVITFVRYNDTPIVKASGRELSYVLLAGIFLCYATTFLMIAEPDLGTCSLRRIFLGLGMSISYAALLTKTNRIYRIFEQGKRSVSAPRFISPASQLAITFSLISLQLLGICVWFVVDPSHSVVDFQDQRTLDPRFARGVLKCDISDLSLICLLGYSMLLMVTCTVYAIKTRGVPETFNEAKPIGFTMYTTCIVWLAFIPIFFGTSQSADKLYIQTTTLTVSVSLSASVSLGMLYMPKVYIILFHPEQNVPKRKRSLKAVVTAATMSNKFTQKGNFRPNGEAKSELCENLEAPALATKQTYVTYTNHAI
smiles,measurement,value
COC(=O)c1ccc(-n2c(C)cc(C(=O)CSc3ccc(NC(C)=O)cc3)c2C)cc1,fold shift,1.84
